From PubChem BioAssay
FLuc inh: blocks purified firefly luciferase enzyme activity. P08659. purified P. pyralis luciferase, luminescence, biochemical. Potency, µM (top dose mostly 115 µM), usual class: inhibitors. 76,000 tested, 2.5% active. AID 1347043; also: nearly all actives have a fitted effect of over 65% in size
Target sequence (P08659 whole entry, looked up): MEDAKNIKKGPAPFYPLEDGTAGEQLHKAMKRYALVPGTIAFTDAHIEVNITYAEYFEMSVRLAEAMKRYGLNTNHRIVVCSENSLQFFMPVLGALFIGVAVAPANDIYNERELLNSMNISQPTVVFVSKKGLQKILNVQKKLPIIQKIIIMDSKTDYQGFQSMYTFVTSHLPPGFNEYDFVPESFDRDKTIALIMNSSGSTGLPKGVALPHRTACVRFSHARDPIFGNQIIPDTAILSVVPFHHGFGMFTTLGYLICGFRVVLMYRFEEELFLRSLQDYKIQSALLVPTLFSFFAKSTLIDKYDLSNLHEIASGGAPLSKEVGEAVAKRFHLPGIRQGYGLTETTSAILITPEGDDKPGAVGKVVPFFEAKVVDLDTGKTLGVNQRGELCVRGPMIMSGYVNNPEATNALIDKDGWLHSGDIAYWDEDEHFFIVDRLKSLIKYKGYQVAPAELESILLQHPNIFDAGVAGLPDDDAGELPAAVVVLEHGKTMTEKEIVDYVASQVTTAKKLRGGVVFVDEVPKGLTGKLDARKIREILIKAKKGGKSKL
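Purified 10nM P. pyralis luciferase with 10uM D-luciferin and 10uM ATP in 50mM Tris acetate pH 7.5, 10mM Mg acetate, 0.01% Tween-20, 0.05% BSA. qHTS titration; luminescence read by CCD imager.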
NIH3T3 tox: cytotoxic compounds in NIH 3T3 cells; NIH 3T3 viability, CellTiter-Glo ATP luminescence, 48-72 h; Potency, µM (titrated, usually from 96.7 µM), most hits filed as inhibitors; 94,000 tested, 4.3% active; AID 1345082; also: nearly all actives have a fitted effect of over 55% in size
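Luminescent ATP readout (CellTiter-Glo, 10 min RT) after 48 or 72 hr compound exposure of NIH 3T3 cells seeded at 400 cells/well in 1536-well format; quantitative HTS.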
NPR1 antag: blocks ANP-stimulated signaling of human Npr1 receptor | HEK293 hNpr1 GloSensor cGMP, ANP-stimulated luminescence | P16066 | Potency, µM (titrated, usually from 46.3 µM), usual class: inhibitors | 76,000 tested, 1.6% active; calls by dose curve; also: nearly all actives have a fitted effect of over 60% in size
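HEK293 cells stably expressing human Npr1 and cGMP GloSensor pGS-40F, loaded 2 h with 2% GloSensor reagent, given compound 30 min at room temperature. Luminescence read before and 20 min after 0.1 nM hNppA.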
HEK293 tox: HEK 293 cell cytotoxicity; 94,000 tested, 6.6% active; AID 1345083; HEK 293 viability, ATP luminescence (CellTiter-Glo), 48-72 h; Potency, µM (titrated, usually from 115 µM), actives largely listed as inhibitors; also: nearly all actives have a fitted effect of over 60% in size
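250 HEK 293 cells/well; compound by pintool; incubated 48 or 72 hr at 37 degree Celsius; CellTiter-Glo added, 10 min RT, luminescence imaged.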
Numbers stand for hits; – = inactive; ? = inconclusive; · = no result shown. Only some compounds are listed: those with a hit (about 11% of all), similar ones and a draw of the others. Unless noted, calls follow the shape of the dose curve; as a rule, active = well fitted curve in the direction sought with a large enough effect; inconclusive = small, poorly fitted or top-dose-only effect, or another doubt; inactive = no such curve, though single readings can be large; an effect the other way counts as inactive or inconclusive.

SMILES	FLuc inh	NIH3T3 tox	NPR1 antag	HEK293 tox
CN(C)C(=O)N1CCCC(C(=O)N2CCC3(CC2)CC(=O)Nc2ccccc2O3)C1 (configuration not stated)	·	–	·	–
COCC(=O)NC[C@H]1OC[C@@H](NCc2ccc(F)cc2)[C@@H]1O	–	–	–	–
CN1CCN(c2ccc3ncc(Nc4ccccc4F)n3n2)CC1	–	?	–	112µM
c1ccc(-c2ccc3ncc(Nc4ccc5c(c4)OCCO5)n3n2)cc1	?	?	–	89µM
Cc1noc(C)c1S(=O)(=O)N[C@@H]1CN(Cc2ccccc2)C[C@H]1CN(C)C	–	–	–	–
COc1ccc(F)cc1-c1ccc(CN2CCC(N[S+](=O)([O-])c3c(C)noc3C)C2)cc1 (configuration not stated)	·	?	·	45µM
COc1ccc(NC(=O)N[C@H]2C[C@@H](c3nc(-c4ccc(F)cc4)no3)N(C)C2)cc1	–	?	–	–
CCOC(=O)C1CCN(C(=O)c2ccc3nnc(-c4cc(C(F)(F)F)cc(C(F)(F)F)c4)n3c2)CC1	·	–	·	?
N#Cc1ccc(CN2CCC3(COc4ccccc4C(=O)N3)C2)cc1 (configuration not stated)	–	32µM	?	63µM
CC(=O)NC1(C)CCN(Cc2ccc(-c3ccc(Oc4ccccc4)cc3)cc2)C1 (configuration not stated)	22µM	13µM	18µM	?
O=C(Cc1cccc(O)c1)N1CC(CNc2ccccc2)C2(C1)CN(c1ccccc1)C2 (configuration not stated)	–	22µM	–	32µM
O=C(NCC1CC1)C1CCCCN1Cc1ccc(-c2cccs2)cc1 (configuration not stated)	·	18µM	·	?
c1ccc(-c2ccc3ncc(Nc4ccc(N5CCOCC5)cc4)n3n2)cc1	–	?	–	?
CC(=O)NCc1nnc2n1C(C(=O)NCc1ccccn1)CC2 (configuration not stated)	·	–	·	–
COc1ccc(CC(=O)NCCNC(=O)c2ccc(-c3cccc(OC)c3)cc2)cc1	·	–	·	?
CCOc1ccc(C2Cn3nnc(-c4nc(-c5ccncc5)no4)c3CO2)cc1 (configuration not stated)	–	–	–	–
O=C(Nc1ccccc1)N[C@H]1CO[C@H]2[C@@H]1OC[C@@H]2Nc1nccc(C2CCCC2)n1	–	?	–	–
COC1CN(c2cccc(F)c2)C12CCN(C(=O)CC1CCN(C(C)=O)CC1)CC2 (configuration not stated)	–	–	–	–
COc1ccccc1-c1cc(C(=O)NC2CCOC2)c2cnn(C)c2n1 (configuration not stated)	·	–	·	–
Cc1ccccc1CC(=O)N1CCCC(c2noc(COc3ccccc3)n2)C1 (configuration not stated)	–	?	–	45µM
COc1cccc(Cn2c(=O)c3ccnn3c3ccc(C(=O)NCCCN(C)C)cc32)c1	–	35µM	–	40µM
COc1ccc(CCNC(=O)c2ccc3nnc(-c4ccc(F)cc4)n3c2)cc1	·	–	·	–
CC(C)CCN1CCc2c(n(CCOc3ccccc3)n(-c3ccccc3)c2=O)C1	–	100µM	–	?
COCCN1CCCN(C(=O)c2ccoc2)c2ccccc21	–	–	–	?
C[C@@H]1C(=O)O[C@H]2[C@H]1CC[C@@]1(C)Cc3sc(NC(=O)CCC(=O)O)nc3[C@@H](C)[C@H]21	?	–	–	–
SMILES	FLuc inh	NIH3T3 tox	NPR1 antag	HEK293 tox
COc1cccc(C(=O)NC2CCN(Cc3cccc(-c4ccc(SC)cc4)c3)CC2)c1	·	–	·	–
O=C(Nc1ccccc1)N1CCN(C(=O)c2cccc(-c3ccccn3)c2)CC1	·	–	·	–
CC(C)NC(=O)c1coc(COc2ccc3c(c2)C(c2cccc(F)c2)N(C(=O)C2CC2)CC3)n1 (configuration not stated)	–	22µM	–	?
N#Cc1ccc(CN2CC3(Cc4ccccc4C(=O)N3)C2)cc1	·	35µM	·	?
O=C(NCc1cccc(C(F)(F)F)c1)c1ccc2nnc(C3CCCC3)n2c1	·	?	·	44.7µM
CC1(C)CC(NC(=O)C2CCN(c3nc(-c4ccccc4)nc4c3CCC4)CC2)CCO1 (configuration not stated)	–	?	–	?
CSc1ccc(NC(=O)C2CCN(C(=O)c3nnn4c3COC(c3ccc(C)cc3)C4)CC2)cc1 (configuration not stated)	?	–	–	–
COc1cc(Nc2ncncc2-c2nc(-c3ccccc3)no2)cc(OC)c1OC	–	–	–	–
CC(C)CC(=O)N1[C@@H](c2ccco2)[C@@H](C(=O)O)C[C@]12CCCCNC2=O	·	?	·	–
CCOc1ccccc1CNC(=O)c1cc2n(n1)CC(c1ccc(Cl)cc1)OC2 (configuration not stated)	–	?	–	25µM
O=C(c1ccc(Cl)nc1)N1CCCN(c2ccc3nnc(C4CC4)n3n2)CC1	·	–	·	–
C[S+](=O)([O-])N1Cc2ccccc2CC2(CCN(CC3CCCC3)C2)C1 (configuration not stated)	·	–	·	–
COCC(=O)N[C@@H]1C=C[C@@H](c2c(C)nn(-c3ccc(C(C)(C)C)cc3)c2C)C1	?	22µM	–	40µM
Cc1ccc2c(c1)N(CCCC(=O)N1CCC(C)(c3noc(-c4ccccc4)n3)CC1)C(=O)CO2	·	?	·	32µM
Cn1ncc2c(C(=O)NCCCNC(=O)OC(C)(C)C)cc(-c3ccccc3F)nc21	·	?	·	44.7µM
O=C(Nc1ccccc1)N1CCN(c2nccc(Nc3ccccc3F)n2)CC1	·	45µM	·	?
CC(=O)N1CCN(C(=O)C2CCc3nnc(C4CCN([S+](C)(=O)[O-])CC4)n32)CC1 (configuration not stated)	·	–	·	–
Cc1noc(C)c1-c1cc2c(cc(-c3ccccc3)n2C)c(-c2cccnc2)n1	–	?	–	?
Cc1noc(C)c1-c1cc2c(cc(C)n2CCN(C)C)c(-c2cccnc2)n1	–	?	–	70.8µM
COCCn1c(=O)c(C(=O)N2CCN(C(=O)OC)CC2)nc2cccnc21	·	–	·	–
c1ccc2sc(N3CCCN(Cc4cc5n(n4)CCNC5)CC3)nc2c1	?	?	–	35µM
Cn1ccc2cc(-c3ccc4c(n3)c(=O)ncn4CC3CC3)ccc21	45µM	?	–	–
Cc1cc(F)cc(CN2CCc3nc(C(=O)Nc4ccccc4)oc3CC2)c1	22.4µM	25.1µM	12.6µM	?
COc1cc(-c2nccc3c(=O)cc(N4CCOCC4)oc23)ccn1	–	?	–	–
CCC(=O)N1Cc2ccccc2CC2(CCCCN2Cc2cccnc2)C1 (configuration not stated)	·	–	·	–
CCN(CCCNC(=O)C1Cn2cccc2C(=O)N1C)c1ccccc1 (configuration not stated)	·	–	·	–
Cc1cccc(-c2cnc3n[nH]c(-c4ccccc4)c3n2)c1	–	?	–	71µM
O=C(O)CCC(=O)N1Cc2ccccc2CC2(CCCN2CC2CCNCC2)C1 (configuration not stated)	·	–	·	–
